Shown are actives, neighbours in structure and some others; about 14% of the full set was active somewhere.
Cycloheximide cs: Cycloheximide Counterscreen for Small Molecule Inhibitors of Shiga Toxin; max response, %; 12% of 300,000 active; cell reporter, cycloheximide protein synthesis inhibition counterscreen; AID 2314, 2010; in the data active = max response mostly above about 13%, no sharp cut-off; inactive = mostly below about 14%; also: read at 38.3 µM for the half of the compounds with a filed dose; 0% is about no effect
FBPA Giardia inh: qHTS Assay for Inhibitors of Fructose-1,6-bisphosphate Aldolase from Giardia Lamblia; Potency, µM (series often up to 59.6 µM), inactives show top-dose activity, negative = inhibition, most hits filed as inhibitors; A8B2U2; purified Giardia FBPA; 0.71% of 290,000 active; also: potency is read from the fitted curve at half-maximal effect; % is scaled to controls: 0 for no effect and ±100 for the full control effect; nearly all actives have a fitted effect of over 55% in size
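40 nM FBPA preincubated 10 min at RT with compound (up to 57.5 uM final), then substrate plus GAPDH/TPI/NAD/arsenate coupling and diaphorase/resazurin added. Fluorescence read after 20 min at RT, 525/598 nm.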
NS1 inh: qHTS Assay for Inhibitors of Influenza NS1 Protein Function | Potency, µM (top dose mostly 46.1 µM), inactives show top-dose activity, positive = more growth | 0.4% of 270,000 active | AID 2326, 2010; calls by dose curve; also: potency is read from the fitted curve at half-maximal effect; actives are rising curves; nearly all actives have a fitted effect of over 50% in size
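A cell-based growth assay was used: compounds that relieve NS1-induced slow growth of budding yeast raise OD600. Assay medium was yeast nitrogen base with ammonium sulphate and -URA supplement, pH 6.0, with 2% galactose.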
Shiga inhibitor: A qHTS for Small Molecule Inhibitors of Shiga Toxin; Vero cells, Shiga toxin protein synthesis inhibition reporter; inhibition, % at 38.7 µM; 9.2% of 290,000 active; in the data active = inhibition mostly above about 28%, no sharp cut-off; inactive = mostly below about 43%; also: 0% is about no effect
LmPK inhibitor: qHTS Assay for Inhibitors of Leishmania Mexicana Pyruvate Kinase (LmPK); Potency, µM (doses to about 57.5 µM), for the others: at the top dose activity change, negative = inhibition, most hits filed as inhibitors; AID 1721, 2009; 0.37% of 290,000 active; purified LmPK, Kinase-Glo ATP luminescence, 1 h; Q27686; also: potency is read from the fitted curve at half-maximal effect; % is scaled to controls: 0 for no effect and ±100 for the full control effect
Target sequence (Q27686 whole entry, looked up): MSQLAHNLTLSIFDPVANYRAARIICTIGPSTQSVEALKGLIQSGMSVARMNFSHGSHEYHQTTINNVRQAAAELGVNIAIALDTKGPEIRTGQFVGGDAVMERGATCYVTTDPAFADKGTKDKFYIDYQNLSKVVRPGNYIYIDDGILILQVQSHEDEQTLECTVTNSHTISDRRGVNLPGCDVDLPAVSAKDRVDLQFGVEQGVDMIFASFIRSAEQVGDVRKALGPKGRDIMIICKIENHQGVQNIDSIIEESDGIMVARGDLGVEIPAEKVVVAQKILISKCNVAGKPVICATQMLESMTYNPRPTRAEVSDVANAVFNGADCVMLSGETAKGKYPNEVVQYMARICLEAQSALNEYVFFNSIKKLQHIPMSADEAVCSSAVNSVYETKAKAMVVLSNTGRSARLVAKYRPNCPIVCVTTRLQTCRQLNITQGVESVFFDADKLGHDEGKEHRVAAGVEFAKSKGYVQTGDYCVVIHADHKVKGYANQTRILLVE
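Screened at intermediate enzyme activity to detect both inhibitors and activators: LmPK at 0.1 nM, with a 0.5 nM enzyme column as activation reference. PEP 0.5 mM, ADP 0.1 mM; ATP detected by luminescence after 1 h.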
* marks the source's active call; other numbers are inactive results; ? = inconclusive; . = no result given; [ ] = another dose, or the depositor's remark. Unless noted, calls follow the shape of the dose curve; as a rule, active = well fitted curve in the direction sought with a large enough effect; inconclusive = small, poorly fitted or top-dose-only effect, or another doubt; inactive = no such curve, though single readings can be large; an effect the other way counts as inactive or inconclusive.

SMILES	Cycloheximide cs	FBPA Giardia inh	NS1 inh	Shiga inhibitor	LmPK inhibitor
C[C@@H]1C[C@H]2[C@@H]3CCC4=CC(=O)C=C[C@]4(C)[C@@]3(F)[C@@H](O)C[C@]2(C)[C@H]1C(=O)CO	-2.2	-8.6%	9.2%	-12.7	-2.9%
Cc1ccc(Nc2ncnc(N)n2)cc1	36.5*	-1.5%	3.3%	49.7*	3.3%
COc1ccc(/C=C/C(=O)Nc2cccc(S(=O)(=O)NC3=NCCCCC3)c2)cc1	25.9*	2.0%	9.1%	74.4*	2.5%
Cc1c(/C=N/NC(=O)c2cccnc2)c2ccccc2n1Cc1ccccc1	18.1	-10.9%	.	17.5	4.5%[11.5 µM]
Cn1cc([N+](=O)[O-])c(C(=O)Nc2ccc(-c3nc4ccccc4o3)cc2)n1	38.6*	-0.1%	-36.0%	69.0*	1.7%
Cc1cccc(N(CC(=O)NC2CCCCC2)C(=O)CCC(=O)Nc2ccccn2)c1	5.9	13.9%	-0.4%	11.7	1.5%
Cc1ccc(C(=O)O/N=C(\N)c2ccccn2)c(C)c1	-7.3	.	-58.5%	-21.5	6.31µM*
COC(CNS(=O)(=O)c1cc2c3c(c1)CCN3C(=O)CC2)OC	2.3	2.0%	-1.2%	-9.6	-3.4%
CCOP(=O)(c1ccc(N(C)C)cc1)C(O)c1ccccc1F (centres undefined)	-3.3	13.5%	3.8%	-11.4	-4.0%
Cc1ccc2c(c1)C(=C(C#N)C#N)C(=O)N2CCN1CCOCC1	-1.7	3.15µM*	1.3%	-14.9	-4.3%
COc1ccc(CC(=O)NNS(=O)(=O)c2ccccc2)cc1OC	-1.6	-4.3%	0.2%	-14.8	-5.6%
O=C(CNC(=O)Cc1cccc2ccccc12)NCc1ccc(F)cc1	-5.6	10.4%	5.4%	-11.2	0.3%
Cc1nc(C)c(/C(O)=C/c2nc3ccc([N+](=O)[O-])cc3oc2=O)o1	12.5	12.6µM*	.	15.7	-2.7%
Cc1cc(C)cc(OCC(=O)NCC2CCCO2)c1 (centres undefined)	23.5*	-1.6%	-3.4%	100.4*	-3.5%
Cc1cc(Nc2ccccc2)n(C(=O)c2ccc(Cl)cc2)n1	34.6*	-2.6%	-30.1%	71.7*	-0.8%
CCc1cc2c(Nc3ccc(O)cc3)nc(C)nc2s1	3.8	?	-16.2%	-5.4	3.3%
Cc1ccc(N2C(=O)C(CC(=O)Nc3cccc(F)c3)N(C3CC3)C2=O)cc1 (centres undefined)	17.9*	5.0%	-8.5%	5.1	10.1%
O=C(Nc1c(-c2ccccc2)nc2ccccn12)c1ccccc1F	-4.8	-4.0%	3.3%	19.6	-11.5%
COc1ccccc1CCNC(=O)c1ccc(Br)s1	37.1*	.	-48.9%	63.4*	-5.0%
CSCC[C@H](NC(=O)[C@H](CC(C)C)NC(=O)CNC(=O)[C@H](Cc1ccccc1)NC(=O)[C@H](Cc1ccccc1)NC(=O)[C@H](CCC(N)=O)NC(=O)[C@H](CCC(N)=O)NC(=O)[C@@H]1CCCN1C(=O)[C@H](CCCCN)NC(=O)[C@@H]1CCCN1C(=O)[C@@H](N)CCCN=C(N)N)C(N)=O	-7.3	0.8%	.	-3.0	.
Cc1ccc(Oc2cnc3ccccc3n2)cc1	58.2*	-2.0%	1.1%	102.8*	-4.4%
COc1ccccc1C1C2CCCCC2(O)CCN1CC(=O)Nc1ccccc1 (centres undefined)	2.8	5.4%	-0.5%	4.1	-0.3%
CC(=O)Nc1ccc(SCC(=O)Nc2sccc2C#N)cc1	33.2*	1.3%	.	62.9*	5.7%
COc1cccc(CNC(=O)CCS(=O)(=O)c2ccc3c(c2)CC(C)N3C(=O)C2CC2)c1 (centres undefined)	-3.7	4.4%	-11.1%	-6.3	2.3%
C[C@H](CCC(=O)O)[C@H]1CC[C@H]2[C@H]3C(C[C@H](O)[C@]12C)[C@@]1(C)CC[C@@H](O)C[C@H]1C[C@H]3O (some centres undefined)	.	1.0%	.	.	.
SMILES	Cycloheximide cs	FBPA Giardia inh	NS1 inh	Shiga inhibitor	LmPK inhibitor
COc1ccc(C2CC(=O)c3c(O)cc(O[C@H]4OC(COC5OC(C)C(O)C(O)[C@@H]5O)C(O)C(O)C4O)cc3O2)cc1O (some centres undefined)	.	-0.7%	.	.	.
O=[N+]([O-])c1ccc(NN=C2c3ccccc3Cc3ccccc32)c([N+](=O)[O-])c1	.	.	-7.9%	.	.
C/C(=N\NC(=O)c1ccn[nH]1)c1cn(C)nc1C	43.6*	3.7%	1.0%	117.0*	-1.6%
CC(=O)c1ccc(-n2nnnc2SCC(=O)NC2CCCCC2)cc1	-5.2	-3.7%	4.9%	22.9	7.0%
CC(C)OCCCNc1ncnc2c1nc1n2CCCC1	17.8*	-5.0%	2.4%	28.8	2.5%
CCOC(=O)c1c[nH]c2ccc3ccccc3c2c1=O	1.1	-4.8%	-17.3%	19.5	-6.5%
COc1ccc2c(c1)O[C@H](c1ccc3c(c1)OCO3)[C@@H](OC(=O)NCCc1ccc(OC)c(OC)c1)C2=O	.	-0.5%	.	.	.
O=C(NCc1cccs1)c1cc(-c2cccc(Cl)c2)on1	25.6*	14.7%	-3.9%	43.6*	-0.4%
CC(C)c1ccc(N(C(=O)c2csnn2)C(C(=O)NC(C)(C)C)c2ccncc2)cc1 (centres undefined)	34.7*	2.2%	-0.9%	33.4	0.5%
CC(=O)Nc1ccc2nc(C)n(Cc3ccc(Cl)cc3)c(=O)c2c1	28.4*	4.3%	-12.6%	53.4*	2.6%
Cc1cccc(N=Nc2c(O)[nH]c3ccc(Br)cc23)c1	39.4*	-3.9%	-0.3%	31.4*	0.9%
Cc1ccc(-n2nc3c(=O)n(CC(=O)NC(C)CCc4ccccc4)nc(C)c3c2C)cc1 (centres undefined)	-2.3	4.8%	8.8%	5.7	-15.8%
COC(=O)c1ccc2nc(NC(=O)C3CC3)sc2c1	49.1*	-6.7%	-11.9%	155.2*	2.9%
Cc1nn(-c2ccccc2)c2c1C(c1ccc(O)c(O)c1)N1C(=N2)C(Nc2ccccc2)=Nc2ccccc21 (centres undefined)	-1.0	-10.8%	?	-9.1	4.5%
CN(C)c1ccc(N=Cc2ccco2)cc1	55.1*	2.81µM*	?	99.1*	?
COc1ccc(Cc2nnc(NC(=O)c3ccccc3F)s2)cc1	19.6*	20.1%	-29.9%	85.5*	-2.9%
CCOC(=O)c1c(C)[nH]c(C(=O)COC(=O)c2ccccn2)c1C	37.7*	-4.6%	-8.3%	99.6*	4.3%
COc1ccc(Cc2nc3ccc(C(=O)NCCc4cccc(C)n4)cc3o2)cc1	3.0	.	-11.9%	-8.2	0.4%
COc1cccc(NC(=O)/C=C/c2ccc([N+](=O)[O-])cc2)c1	39.2*	-26.7%	-0.4%	47.0*	-11.3%
CCOC(=O)N/N=C(\C)c1ccc(C)c([N+](=O)[O-])c1	15.7*	-0.2%	?	55.7	-3.5%
O=c1c(-c2ccc(Cl)cc2)nc2cnc(N3CCOCC3)nc2n1C1CC1	.	-0.2%	.	.	.
O=C(c1cnccn1)N1CCC2(CCCN(c3ccccc3)C2)CC1	.	-0.2%	.	.	.
O=c1[nH]c2ccccc2nc1/C=C/c1ccccc1	44.9*	3.0%	-5.8%	58.9*	-12.5%
CCOC(=O)c1[nH]c(C)c(C(=O)OCC(=O)NC(=O)NC(C)(C)C)c1C	-3.3	-0.2%	13.2%	-4.2	2.1%

Source: PubChem BioAssay (National Center for Advancing Translational Sciences (NCATS))
